Columns and labels:
Experiment in all cases: PBM binding z-score (relative to random genomic background probes); higher = stronger binding; sequences stand for … in GC…GCGATTGACAGCGTAGAATGAAGG
[1] = system: FXR:RXRa (NR concentration 270 nM, RXRa partner concentration 90 nM)
Outline: (§1)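 Scanned fluorescence from custom Agilent 4×180K protein-binding microarrays was regression-normalized. Binding z-scores use random background probes as reference. Ligand-free nuclear receptor dimers were incubated on the arrays for 1 h and detected with antibodies against each partner (one per run).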

[2] = system: LXRa:RXRa (NR concentration 270 nM, RXRa partner concentration 90 nM)
Outline: as §1

[3] = system: LXRa homodimer (NR concentration 270 nM)
Outline: as §1

[4] = system: LXRb:RXRa (NR concentration 270 nM, RXRa partner concentration 90 nM)
Outline: as §1

[5] = system: LXRb homodimer (NR concentration 270 nM)
Outline: as §1

[6] = system: PPARa:RXRa (NR concentration 270 nM, RXRa partner concentration 90 nM)
Outline: as §1

[7] = system: PPARg:RXRa (NR concentration 180 nM, RXRa partner concentration 90 nM)
Outline: as §1

[8] = system: PPARg:RXRa 270nM:90nM, anti-RXR (NR concentration 270 nM, RXRa partner concentration 90 nM)
Outline: as §1

[9] = system: PPARg:RXRa 30nM:10nM, anti-RXR (NR concentration 30 nM, RXRa partner concentration 10 nM)
Outline: as §1

[10] = system: PPARg:RXRa 90nM:30nM, anti-RXR (NR concentration 90 nM, RXRa partner concentration 30 nM)
Outline: as §1

[11] = system: PPARg:RXRa DBDmut IVT, anti-RXR (DBD mutation: RXRa K156A/R161A, NR concentration 270 nM, RXRa partner concentration 90 nM)
Outline: as §1

[12] = system: PPARg:RXRa IVT, anti-PPARg (NR concentration 270 nM, RXRa partner concentration 90 nM)
Outline: as §1

[13] = system: PPARg DBDmut:RXRa IVT, anti-PPARg (DBD mutation: PPARg1 K132A/R137A, NR concentration 270 nM, RXRa partner concentration 90 nM)
Outline: as §1

[14] = system: PPARg DBDmut IVT, anti-PPARg (DBD mutation: PPARg1 K132A/R137A, NR concentration 270 nM)
Outline: as §1

[15] = system: PPARg homodimer (NR concentration 180 nM)
Outline: as §1

[16] = system: PXR:RXRa (NR concentration 270 nM, RXRa partner concentration 90 nM)
Outline: as §1

[17] = system: PXR homodimer (NR concentration 270 nM)
Outline: as §1

[18] = system: RARa:RXR (NR concentration 270 nM, RXRa partner concentration 90 nM)
Outline: as §1

[19] = system: RARa homodimer (NR concentration 270 nM)
Outline: as §1

[20] = system: RARb:RXRa (NR concentration 270 nM, RXRa partner concentration 90 nM)
Outline: as §1

Row | Sequence | PBM binding z-score [1] | PBM binding z-score [2] | PBM binding z-score [3] | PBM binding z-score [4] | PBM binding z-score [5] | PBM binding z-score [6] | PBM binding z-score [7] | PBM binding z-score [8] | PBM binding z-score [9] | PBM binding z-score [10] | PBM binding z-score [11] | PBM binding z-score [12] | PBM binding z-score [13] | PBM binding z-score [14] | PBM binding z-score [15] | PBM binding z-score [16] | PBM binding z-score [17] | PBM binding z-score [18] | PBM binding z-score [19] | PBM binding z-score [20]
1 | AACTCTAGGTAACCAAGTTCAGTGAATGCCGAAC | 0.211 | 0.537 | 0.474 | 0.24 | 0.213 | 0.878 | 0.528 | 0.367 | -0.222 | 0.0109 | 3.59 | 2.39 | -0.137 | 0.215 | 0.0478 | 1.69 | 1.29 | 0.617 | 0.354 | 0.858
2 | ATCGAAAGGTCGAGGTGATTATAGAGAAAGGGAA | 4.57 | 3.62 | 0.192 | 2.64 | 0.41 | 4.56 | 3.24 | 3.59 | 1.31 | 2.75 | 0.469 | 2.16 | 1.08 | 1.21 | 1.85 | 2.51 | 0.0251 | 3 | 0.473 | 4.2
3 | CCTCGCAGGCCAATCTGGGTCACTCAAGGCTTGA | 0.68 | 1.48 | -0.253 | 0.914 | -0.638 | 3 | 1.74 | 2.28 | -0.176 | 1.3 | 3.89 | 4.74 | -0.647 | -1.36 | 0.567 | 1.21 | -0.402 | 1.75 | -0.288 | 1.67
4 | ATATGTAGGTTAATGGTCATTCAGGTTGGTTCGC | 0.826 | 1.09 | 0.821 | 1.24 | 0.469 | 4.6 | 7.74 | 7.54 | 6.76 | 7.88 | 7.35 | 7.31 | 4.17 | 3.57 | 2.47 | 1.23 | 0.787 | 0.723 | 1.49 | 1.45
5 | GCTTGTAGATTAAGGTTAAGAAAGACTAAGCTAA | 0.292 | 0.89 | -0.399 | 0.611 | -0.832 | 1.32 | 0.216 | 0.627 | -0.258 | 0.49 | -0.0536 | 0.119 | 0.205 | -0.0743 | 0.0936 | 0.375 | -0.332 | 1.01 | 0.194 | 0.875
6 | ACTAATAGTTGAGACGAGGGCAACCGATAGGTTG | 0.996 | 0.527 | -0.147 | 0.288 | 0.0115 | 0.669 | 0.841 | -0.0729 | 0.0984 | 0.103 | -0.206 | 0.29 | -0.296 | 0.434 | -0.0381 | 2.33 | 0.121 | 1.08 | -0.0731 | 1.34
7 | TCGACTAGGTTACCAATGGGGCATTCAGCTTTCT | 0.55 | 1.5 | -0.443 | 1.49 | -0.537 | 1.37 | 0.614 | 1.78 | 2.68 | 2.06 | 4.11 | 2.87 | 0.333 | 0.263 | 0.845 | 0.199 | -0.246 | 0.659 | -0.05 | 1.18
8 | CCTACTGGGCCTCGAAAGGTCATTGATTCAGTGA | 3.05 | 3.94 | 4.13 | 3.74 | 0.187 | 4.05 | 1.44 | 2.98 | 0.556 | 1.97 | 2.57 | 3.15 | -1.13 | -0.00532 | 2.06 | 4.88 | 1.11 | 4.9 | 0.198 | 3.66
9 | CGAACTAGGTCATCCAGGACAGTAAATACATTGA | 4.22 | 2.79 | 0.899 | 2.36 | 0.21 | 4.68 | 7.87 | 6.33 | 3.68 | 5.68 | 7.97 | 8.2 | 3 | 3.62 | 2.26 | 2.15 | 1.3 | 2.69 | 0.413 | 3.89
10 | ATCTCTAGGTAAAGATAGTTCACTGAATGCAAAT | 0.402 | 4.91 | 1.11 | 1.37 | 0.641 | 1.26 | 0.98 | 0.827 | 0.387 | 0.797 | 2.05 | 1.64 | 0.743 | 0.839 | 1.04 | 1.81 | 0.848 | 1.12 | 0.837 | 1.26
11 | ACTAGTTGGTCAGCTGAGGTCAAACACAATTCGG | 3.81 | 4.24 | 4.08 | 4.26 | 1 | 4.22 | 1.65 | 2.34 | 0.396 | 1.55 | 1.45 | 2.49 | 0.694 | 0.579 | 3.02 | 6.03 | 3.32 | 5.18 | 2.07 | 3.62
12 | AGAATGAGGCTACCAAAGATCAGGGAAACGCTTG | -0.398 | 0.883 | -0.337 | -0.482 | -1.07 | 0.361 | 0.85 | 0.0255 | -0.0527 | 0.1 | 1.61 | 0.854 | 0.153 | -0.213 | -0.49 | -0.51 | -0.439 | -0.0885 | -0.557 | 0.164
13 | AATACAGGGTCACTAGGCCGGAGTAGGTACGAAT | 5.72 | 5.1 | 0.78 | 3.77 | 1.05 | 5.36 | 6.6 | 6.03 | 2.5 | 4.78 | 3.1 | 5.05 | 0.885 | 0.938 | 1.34 | 2.98 | 0.306 | 3.81 | -0.208 | 3.97
14 | CCGACTGGGGCAGAAAGGTTGCCATACCATCCGG | -0.157 | -0.408 | -0.611 | -0.446 | -1.22 | 0.46 | 0.735 | 1.19 | -0.155 | 0.7 | 1.37 | 1.17 | -1.21 | -1.54 | -0.128 | -0.241 | -0.699 | -0.0627 | -0.964 | 0.6

Source: the supplement of paper PMC6555819
